These results are taken from PubChem BioAssay AID2018 (Sanford-Burnham Center for Chemical Genomics, 2009).

About 600 (50%) of roughly 1,200 compounds were called active. So high a share suggests a set chosen from earlier hits. The list shows a part of the results. Entries with a potency or affinity are not part of this list. A number with no mark means an inactive call. Cut-off read from the data, not from the text of the source: active = inhibition above about 42%; inactive = the rest.

SUMO-conjugating enzyme UBC9 (Homo sapiens), sequence (P63279 whole entry, looked up): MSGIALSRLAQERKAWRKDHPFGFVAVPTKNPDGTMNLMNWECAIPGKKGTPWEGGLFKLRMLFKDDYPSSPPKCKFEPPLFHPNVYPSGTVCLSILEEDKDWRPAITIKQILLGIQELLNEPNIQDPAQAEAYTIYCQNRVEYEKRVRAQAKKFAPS

This assay addresses SUMO-conjugating enzyme UBC9 (Homo sapiens) (UniProt P63279). Nature of the assay: blockers of UBC9-mediated SUMO conjugation – biochemical, AlphaScreen, SUMOylation inhibitor project, confirmation (AID 2018). The following applies: AlphaScreen in vitro SUMOylation assay; at 35 µM; active compounds read high. In general terms: Bead proximity is the source of the signal in Alpha formats.
As to `Cc1cc2c(NC(=O)Nc3ccc(C(C)(C)C)cc3)cccc2nn1`, the inhibition (as a rule, the drop in the measured response relative to a control, in per cent) is 15.3%.

`Fc1cccc(NC(=S)Nc2cccc3ccccc23)c1`: the inhibition was 24.1%.

Regarding `COc1ccc(C(c2c(C)[nH]n(-c3ccccc3)c2=O)c2c(C)[nH]n(-c3ccccc3)c2=O)cc1OC`, the inhibition is 101% (active).

`O=C(c1cccc2cccc(O)c12)N1CCCCC1`: the inhibition was 14.8%.

For `O=C(O)c1ccc(N2N=C(c3ccccc3)CC2c2ccccc2)cc1` (stereo not given), the inhibition is -14.9%.

Regarding `S=c1[nH]nc(-c2ccco2)n1/N=C/C=C/c1ccco1`, the inhibition was 25.8%.

`COc1ccc(Br)cc1CNc1ccc(O)cc1`: the inhibition is 63.1% (active).

As to `Cc1ccccc1N=Cc1cc2c(cc1[N+](=O)[O-])OCO2`, the inhibition is 43.9% (active).

`Cc1ccc(N=Nc2c(N)[nH]n3c(=O)cc(C)nc23)cc1`: the inhibition is 37.3%.

Regarding `COc1ccc2c(c1)-c1nc(/N=C/c3cccc(OC)c3O)sc1CC2`, the inhibition is 28.4%.

Consider `O=C(CNc1cccc2ccccc12)N/N=C/c1ccc(OC(=O)/C=C/c2ccco2)cc1`, for which the inhibition is 3.4%.

As for `CC(C)C(=O)Nc1cccc(C(=O)NCc2ccc3c(c2)OCO3)c1`, the inhibition was 13.6%.

As to `CCOC(=O)c1c(-c2ccccc2)oc2ccc(OC(C)C(=O)O)cc12` (stereo not given), the inhibition is -14%.

For the molecule `CCOc1ccc(C2Nc3cccc4cccc(c34)N2)cc1OC`, the inhibition is 73.4% (active).

On to `C=CCn1c(NC(=O)c2ccc(Br)o2)c(S(=O)(=O)c2ccccc2)c2nc3ccccc3nc21`, for which the inhibition is 65.4% (active).

As for `Cc1occc1C(=O)N1CCN(c2ccccc2)CC1`, the inhibition is 19.6%.

As to `S=C(NCc1ccc2c(c1)OCO2)Nc1ccc2nsnc2c1`, the inhibition is 25.4%.

Turning to `CC(=O)N1C(=S)NC(=O)/C1=C1/C(=O)N(CC(=O)Nc2cccc(C)c2)c2ccccc21`, the inhibition is 12.6%.

`Cc1cc(N2C(=O)c3ccc(C(=O)Nc4ccc(O)cc4C(=O)O)cc3C2=O)no1`: the inhibition is 39.8%.

Consider `CSCC[C@H](NC(=O)Cc1c(C)c2c(cc(C)c3c(C)c(C)oc32)oc1=O)C(=O)O`, for which the inhibition is 19.6%.

On to `Nc1nnc(CC(=O)N/N=C/c2cc([N+](=O)[O-])cc(Br)c2O)s1`, for which the inhibition was 102% (active).

Take `Cc1ccc(-c2cc(-c3ccccc3O)nc(N/N=C/c3cccnc3)n2)cc1`: the inhibition is 23%.

Regarding `CN(NC(=O)c1ccc(Cl)cc1)c1ncc(C(F)(F)F)cc1Cl`, the inhibition is 2.5%.

For `COc1ccc2c(c1)Cc1sc(NC(=O)c3ccccc3)nc1-2`, the inhibition is 34.5%.

On to `CC(=O)c1ccc(NC(=O)Nc2cccnc2)cc1`, for which the inhibition is -7.1%.

For the molecule `Cc1cccc(S(=O)(=O)C(C#N)c2nc3ccccc3nc2N2CCCC2)c1` (stereo not given), the inhibition is 28.3%.

With `CC1N(C)c2cccc3cccc(c23)N1C`, the inhibition was 49.8% (active).

With `Cn1nccc1NC(=O)Nc1cccc(Cl)c1`, the inhibition was 10.6%.

For `CC(=O)Oc1c(/C=C(\C#N)C(N)=O)[nH]c2ccccc12`, the inhibition is 21.9%.

`CCCCCC(=O)Nc1ccc(-c2cn3cccnc3n2)cc1`: the inhibition is 10.6%.

In the case of `CCOCCCN1CN(Cc2ccco2)CNC1=S`, the inhibition was 4.1%.

For `Cc1[nH]n(-c2ccccc2)c(=O)c1C(c1cccc([N+](=O)[O-])c1)c1c(C)[nH]n(-c2ccccc2)c1=O`, the inhibition was 79.1% (active).

Take `O=C(O)CSc1cc(C(=O)c2cc(F)ccc2O)cn2c(=O)c3c(-c4ccccc4)csc3nc12`: the inhibition is 95.3% (active).

As to `O=C(O)/C=C/C(=O)Nc1ccc(O)cc1`, the inhibition was 15.1%.

Regarding `Cc1nc2ccc(NC(=O)NCc3ccco3)cc2s1`, the inhibition is -8.1%.

`COc1ccc(OC)c(/C=N/NC(=O)CCc2ccc(O)c(O)c2)c1`: the inhibition is 18.5%.

As to `Cc1ccc(NC(=S)Nc2cccc3cnccc23)cc1C`, the inhibition is 31.1%.

For `Cc1oc2c(c(C)cc3oc(=O)c(CC(=O)NCC(=O)NCC(=O)NCC(C)O)c(C)c32)c1C` (stereo not given), the inhibition was -15.6%.

Regarding `CCOC(=O)c1c(C)oc2c1C(=O)c1ccccc1C2=O`, the inhibition is 47.8% (active).

Take `Cc1nc2ccccc2c(=O)n1/N=C/c1ccc(O)c(O)c1O`: the inhibition was 81.7% (active).

Turning to `O=C1/C(=C\c2ccco2)SC(=S)N1C1CCS(=O)(=O)C1` (stereo not given), the inhibition was 39.6%.

For `CCCS(=O)(=O)c1c(S(=O)(=O)CCC)c2c(N)cccn2c1C(=O)c1ccc(Br)cc1`, the inhibition was 23.1%.

As to `Oc1oc(-c2ccccc2)nc1C=Nc1cccc2ccccc12`, the inhibition was -77.5%.

Turning to `Cc1ccc(C)c(NC(=S)Nc2cccc3cnccc23)c1`, the inhibition was 16.2%.

With `CN1CCc2cc3c(c4c2[C@H]1[C@H](O)c1ccccc1-4)OCO3`, the inhibition is 74% (active).

Consider `CCN(CC)S(=O)(=O)c1ccc(C)c(NC(=O)CSc2ncc(C(F)(F)F)cc2Cl)c1`, for which the inhibition was 11.7%.

On to `COC(=O)c1scc(C)c1NC(=O)C(Cl)c1ccccc1` (stereo not given), for which the inhibition was -8.2%.

Take `COc1cc(C)c2c(c1C=O)Oc1c(c(C)c(O)c3c1C(O)OC3=O)OC2=O` (stereo not given): the inhibition is 95% (active).

For `Oc1ccc(N=Cc2c(O)ccc3ccccc23)cc1`, the inhibition is 21.9%.

On to `CCOC(=O)c1nn(-c2ccc3c(c2)CCN3C(C)=O)cc1O`, for which the inhibition was 16.7%.

In the case of `Brc1ccc(OCCN2CCOCC2)cc1`, the inhibition was 13.4%.

As for `O=c1c2ccccc2nc2n1CCC2`, the inhibition is 97.9% (active).

In the case of `O=[N+]([O-])c1cc([N+](=O)[O-])c2nonc2c1Nc1ccc(O)cc1`, the inhibition was 37.6%.

Consider `Oc1ccc(C2Nc3cccc4cccc(c34)N2)c(O)c1`, for which the inhibition was 86.1% (active).

Consider `CC(C)=CCC1=C(OCC(=O)O)C(=O)c2ccccc2C1=O`, for which the inhibition is 99.7% (active).

`O=c1[nH]c(N2CCN(c3ccccc3)CC2)nc2c1CCC2`: the inhibition was 8.8%.

In the case of `Nc1ccc2c(c1)sc1ccccc12`, the inhibition is 20.5%.

Regarding `COc1cc(/C=N/NC(=O)c2cc(-c3ccco3)nc3ccccc23)cc(OC)c1O`, the inhibition was 55.1% (active).

As for `Nc1ccc(O)cc1C(=O)OCC(=O)c1ccc(C2CCCCC2)cc1`, the inhibition is 29.2%.

For `COc1ccc(S(=O)(=O)N(C)c2ccc(C(=O)NCc3ccccn3)cc2)cc1`, the inhibition was 4.9%.

As to `CC(C)CNC1=CC(=O)CC(c2ccco2)C1` (stereo not given), the inhibition is 0.4%.

`Cc1cc(=O)[nH]c(-n2[nH]c(C)cc2=O)n1`: the inhibition was 78.7% (active).

In the case of `CC(O)C(=O)N/N=C/c1cccc(Cl)c1Cl` (stereo not given), the inhibition was -34.7%.

For `CC(C)(C)C1CCC2(CC1)Nc1cccc3cccc(c13)N2`, the inhibition was 52.8% (active).

`Cc1ccc(S(=O)(=O)C(C#N)c2nc3ccccc3nc2N2CCCC2)cc1C` (stereo not given): the inhibition was 45.8% (active).
